Experimental data reported in PubChem BioAssay.
“And” between values parts separate entries of the source, which are not always exact repeats. Identical values can stand only once. More than one record can exist for a structure, and the calls need not agree. The source made the active and inactive calls. Unless noted, the rule behind the calls is not given here.

Experiments:
[1] = kinase inhibitors against Plasmodium liver-stage infection, cell-based, known kinase inhibitor set, luminescence, hepatoma host viability (AID 624392); details: Plasmodium liver stage in hepatoma cells, luciferase luminescence, concentration not given here; liver cell % of control: measured here: host liver cell viability; parasite % of control: stronger effect = lower value;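 note: infected cells incubated roughly two days before readout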
[2] = modulators of glucocorticoid suppression of NF-kB, cell-based, luciferase, IL-1B stimulus, dexamethasone (AID 624486); details: NF-kB luciferase reporter, IL-1B + dexamethasone, luminescence; percent of negative control (+Dex): actives lie on both sides, concentration not given here; z-score: measured here: IL-1B alone, no Dex;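 for percent of negative control (+Dex): 100% = mean signal of vehicle control wells on the plate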
[3] = kinase inhibitors altering Pseudomonas killing of worms, whole organism (AID 651566);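 note: tested at 14 µM; sign flipped so higher z means a lower ratio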; details: C. elegans killed by P. aeruginosa, survival ratio
[4] = activators of macrophage pro-inflammatory response, cell-based, murine, luminescence (AID 652131); details: murine macrophage pro-inflammatory reporter, stronger effect = higher value
[5] = biological target: Cellular tumor antigen p53 (Homo sapiens) (UniProt P04637); experiment: kinase inhibitors altering GFP-p53 stability in HPV16-positive cells, imaging, known kinase inhibitor set, EGFP/DsRed ratio (AID 1053116); details: stronger effect = higher value; EGFP object count: measured here: GFP-p53 positive objects count;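 note: cells exposed to compounds for 24 h at 37 °C before reading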
[6] = IRF3 reporter activation in THP-1 macrophages, cell-based, PMA-stimulated THP-1, luminescence (AID 1053176); details: PMA-differentiated THP-1, IRF3 reporter luminescence; stronger effect = higher value
[7] = survival rescue of mitochondrial mutant cells in low glucose, primary screen, MELAS cybrids, Rieske KO mouse fibroblasts, CellTiter-Glo (AID 1508586;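 active = mean z-score across replicates of 1.96 or higher in either the MELAS or the Rieske mutant cell line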;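 note: z relative to plate mean and SD of compound and empty wells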)
[8] = MELAS cybrid survival, CellTiter-Glo 48 h, stronger effect = higher value
[9] = Rieske KO mouse fibroblast survival, CellTiter-Glo 72 h

Cellular tumor antigen p53 (Homo sapiens), sequence (P04637 whole entry, looked up): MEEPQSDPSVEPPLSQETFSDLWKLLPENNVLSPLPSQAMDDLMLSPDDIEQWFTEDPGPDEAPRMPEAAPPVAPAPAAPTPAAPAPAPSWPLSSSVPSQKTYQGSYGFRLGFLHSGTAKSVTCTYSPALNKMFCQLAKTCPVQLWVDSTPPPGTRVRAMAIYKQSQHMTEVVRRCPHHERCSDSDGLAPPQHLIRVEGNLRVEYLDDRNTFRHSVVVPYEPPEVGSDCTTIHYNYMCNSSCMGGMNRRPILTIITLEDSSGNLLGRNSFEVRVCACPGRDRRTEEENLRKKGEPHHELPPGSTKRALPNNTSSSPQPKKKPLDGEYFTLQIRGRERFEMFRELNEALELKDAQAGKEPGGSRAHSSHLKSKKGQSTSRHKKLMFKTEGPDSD

SMILES	liver cell % of control [1]	parasite % of control [1]	percent of negative control (+Dex) [2]	z-score [2]	z-score [3]	z-score [4]	EGFP object count [5]	EGFP/DsRed ratio [5]	fraction signal [6]	z-score [7, 8]	z-score [7, 9]
COc1ccc(-c2nn3ncccc3c2-c2ccnc(Nc3ccc(Cl)c(C(F)(F)F)c3)n2)cc1	101%	87.8% (inactive)	98% (inactive)	0.34	-1.15 (inactive)	-0.74 (inactive)	2.5	0.0806 (inactive)	-0.0025 (inactive)	1.48 (inactive)	-0.347
N#Cc1c(NC(=O)CN2CCOCC2)sc2c1CCCC2	105%	134% (inactive)	98% (inactive)	-0.1	0.4 (inactive)	0.254 (inactive)	3.5	0.0894 (inactive)	0.0015 (inactive)	-0.581 (inactive)	-0.17
Cc1cccc2c(N=Nc3ccc(S(N)(=O)=O)cc3)c(O)[nH]c12	89.8%	131% (inactive)	111% (inactive)	1.54	-0.125 (inactive)	-0.036 (inactive)	3.5	0.095 (inactive)	-0.0075 (inactive)	0.912 (inactive)	-0.47
CCn1c(-c2nonc2N)nc2c(N3CCCC3)nccc21	90.8%	137% (inactive)	80.5% (inactive)	-0.655	-0.89 (inactive)	1.27 (inactive)	3	0.0699 (inactive)	-0.004 (inactive)	0.113 (inactive)	-0.0304
C[C@@H](Oc1cc(-n2cnc3ccc(OC[C@@H](O)CO)cc32)sc1C(N)=O)c1ccccc1Cl	94.6%	81.9% (inactive)	90% (inactive)	-0.93	0.155 (inactive)	-1.41 (inactive)	5	0.0656 (inactive)	-0.0045 (inactive)	-0.759 (inactive)	0.965
Cc1ccc(C(=O)NC(C)C)cc1-c1ccc(C(=O)NCC2CC2)cc1	90%	124% (inactive)	94.5% (inactive)	1.18	0.505 (inactive)	0.198 (inactive)	3	0.0297 (inactive)	-0.008 (inactive)	0.0329 (inactive)	0.189
CCC(=O)Nc1ccc(C)c(-c2ccc(C(=O)NCC3CC3)cc2)c1	51.4%	136% (inactive)	103% (inactive)	1.16	0.67 (inactive)	1.18 (inactive)	3	0.0318 (inactive)	0.001 (inactive)	-0.0107 (inactive)	-0.287
CN(C)CCNC(=O)Nc1ccc(N(C)c2ccnc(Nc3ccc(CS(C)(=O)=O)cc3)n2)cc1	111%	94.7% (inactive)	101% (inactive)	-0.235	-0.12 (inactive)	3.19 (inactive)	1	0.0718 (inactive)	0.0045 (inactive)	-0.741 (inactive)	-0.109
NS(=O)(=O)c1ccc(-c2cc3ccncc3cc2OCc2ccccc2)cc1	218%	144% (inactive)	81% (inactive)	-1.8	-0.345 (inactive)	6.56 (active)	4.5	0.0743 (inactive)	-0.005 (inactive)	-0.151 (inactive)	-0.251
Cc1cc(O)cc(C)c1/C=C/c1cncc(-c2nn[nH]n2)c1	110%	109% (inactive)	106% (inactive)	-0.05	0.305 (inactive)	3.53 (inactive)	4.5	0.0667 (inactive)	-0.004 (inactive)	-0.295 (inactive)	-0.403
NS(=O)(=O)c1cccc(N=Cc2c(O)[nH]c3ccccc23)c1	80.7%	106% (inactive)	89.5% (inactive)	0.485	-1.3 (inactive)	1.25 (inactive)	7	0.162 (inactive)	-0.0005 (inactive)	1.07 (inactive)	-0.155
Nc1nccc(-c2c(-c3ccc(F)cc3)ncn2C2CCC(O)CC2)n1 (centres undefined)	93%	24.7% (inactive)	110% (inactive)	1.26	0.765 (inactive)	2.25 (inactive)	2	0.124 (inactive)	-0.0025 (inactive)	-1.17 (inactive)	-0.368
Cc1cc(Cl)cc2c(N=Nc3ccc(S(N)(=O)=O)cc3)c(O)[nH]c12	94.4%	139% (inactive)	100% (inactive)	0.945	-0.145 (inactive)	-0.3 (inactive)	2.5	0.092 (inactive)	-0.0045 (inactive)	0.0201 (inactive)	-0.605
c1ccc(-c2nc3n(c2-c2ccc4c(c2)OCO4)CCC3)nc1	103%	16.7% (inactive)	102% (inactive)	0.295	1.04 (inactive)	4.3 (inactive)	6	0.172 (inactive)	-0.003 (inactive)	-1.04 (inactive)	0.741
COc1cccc(-n2nc(C)c3c(N/N=C(\C)c4ccncc4)ncnc32)c1	114%	124% (inactive)	100% (inactive)	0.765	0.74 (inactive)	-0.201 (inactive)	2	0.0826 (inactive)	-0.0005 (inactive)	-0.775 (inactive)	-0.494
CNC(=O)c1cc(-c2ccc(F)cc2)cc(-c2ccc(S(=O)(=O)N3CCCC3)cc2)c1N	102%	80.4% (inactive)	92% (inactive)	-0.05	0.5 (inactive)	-0.377 (inactive)	6.5	0.244 (inactive)	-0.007 (inactive)	-0.388 (inactive)	-0.623
COC(=O)c1cncc(/C=C/c2c(C)cc(O)cc2C)c1	108%	131% (inactive)	108% (inactive)	1.96	0.295 (inactive)	-0.608 (inactive)	4.5	0.286 (inactive)	-0.0065 (inactive)	0.159 (inactive)	0.14
CN1CCC(C(=O)Nc2n[nH]c3nc(-c4ccc(O)cc4)c(Br)cc23)CC1	51.2% and 53.8%	292% (inactive) and 294% (inactive)	108% (inactive) and 100% (inactive)	-0.82 and -0.48	0.21 (inactive) and -0.175 (inactive)	-0.483 (inactive) and -0.641 (inactive)	2.5 and 3	0.0956 (inactive) and 0.0438 (inactive)	0.0155 (inactive) and 0.0035 (inactive)	-0.719 (inactive) and 2.2 (active)	-0.17 and -0.0758
Nc1nccc(-c2c(-c3ccc(F)cc3)ncn2CCCN2CCOCC2)n1	120%	130% (inactive)	116% (inactive)	2.06	-0.635 (inactive)	1.67 (inactive)	3.5	0.019 (inactive)	-0.0025 (inactive)	-0.929 (inactive)	-0.324
CN1CCN(CCCNc2nc3ccc(Oc4ccc(NC(=O)Nc5cc(C(F)(F)F)ccc5F)cc4)cc3[nH]2)CC1	95.2%	94.4% (inactive)	97.5% (inactive)	0.025	-0.94 (inactive)	1.21 (inactive)	3.5	0.103 (inactive)	-0.0045 (inactive)	-0.0444 (inactive)	-0.286
CCCNc1cccc(-n2ncc3c(N/N=C/c4ccncc4)ncnc32)c1	95.8%	39.7% (inactive)	90% (inactive)	-0.38	0.37 (inactive)	-1.11 (inactive)	8.5	0.328 (inactive)	-0.005 (inactive)	1.12 (inactive)	-0.108
CCn1c(-c2nonc2N)nc2ccc(F)cc21	98%	113% (inactive)	82.5% (inactive)	-0.655	-0.725 (inactive)	-0.544 (inactive)	4	0.0296 (inactive)	0.0105 (inactive)	-0.0553 (inactive)	0.0939
COC(=O)Nc1nc2ccc(Oc3ccc(NC(=O)Nc4cccc(Cl)c4)cc3)cc2[nH]1	81.3%	298% (inactive)	122% (inactive)	1.3	1.51 (inactive)	0.651 (inactive)	79.5	1.2 (inactive)	-0.0045 (inactive)	-0.179 (inactive)	-0.521
CNC(=O)c1cncc(/C=C/c2c(Cl)cccc2Cl)c1	138%	48.1% (inactive)	92% (inactive)	0.3	0.1 (inactive)	0.203 (inactive)	5.5	0.562 (inactive)	-0.0025 (inactive)	0.726 (inactive)	0.293
Oc1[nH]c2ccccc2c1C=Nc1ccc(-n2cncn2)cc1	80.6%	240% (inactive)	142% (active)	4.13	-0.065 (inactive)	3.17 (inactive)	8.5	0.377 (inactive)	-0.0045 (inactive)	0.931 (inactive)	-0.448
COc1cccc(COc2cc(-n3cnc4ccccc43)sc2C(N)=O)c1	95%	99.6% (inactive)	87% (inactive)	-0.845	1.31 (inactive)	-0.593 (inactive)	4	0.0452 (inactive)	-0.006 (inactive)	-0.15 (inactive)	0.0931
NC(=O)c1sc(-n2cnc3ccc(C(F)(F)F)cc32)cc1OCc1ccccc1Br	104%	160% (inactive)	98.5% (inactive)	0.57	-0.455 (inactive)	-0.965 (inactive)	4	0.119 (inactive)	0.007 (inactive)	-0.166 (inactive)	-0.246
Cc1ccc2c(-c3ccnc(Nc4ccccc4)n3)c(-c3ccc(F)cc3)nn2n1	152%	12.5% (active)	81% (inactive)	-1.78	0.225 (inactive)	-0.658 (inactive)	6	0.152 (inactive)	-0.0025 (inactive)	0.41 (inactive)	-0.16
CCN1CCC(CC(=O)NC2NNC3NNC(c4cccc(F)c4F)CC32)CC1 (centres undefined)	80.9%	32.2% (inactive)	118% (inactive)	-0.095	-0.285 (inactive)	0.818 (inactive)	25.5	0.256 (inactive)	-0.004 (inactive)	-0.762 (inactive)	-0.436
